Laboratory results published in PubChem BioAssay (NCI).
This is part of a sample that, as a whole, favours compounds with a hit. Of some 83,000 tested, about 20% had one in any assay.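 48-hour exposure, single concentration, 96-well plates; percent growth endpoint where 0 means no net growth. Active: below 10.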 Values without a mark were called inactive. Calls of active or inactive are those of the source.

Assays:
Assay in all cases: NCI-60 one-dose screen, 48 h (100 = growth as untreated, 0 = no growth, -100 = all killed)
NCI-H23 lung = conditions: 10 µM unless noted
NCI-H226 lung = conditions: 10 µM unless noted
NCI-H322M lung = conditions: 10 µM unless noted
HOP-62 NSCLC = conditions: 10 µM unless noted
NCI-H460 lung = conditions: 10 µM unless noted
HOP-92 NSCLC = conditions: 10 µM unless noted
NCI-H522 lung = conditions: 10 µM unless noted
A549/ATCC NSCLC = conditions: 10 µM unless noted
786-0 renal = conditions: 10 µM unless noted
COLO 205 colon = conditions: 10 µM unless noted
DU-145 prostate = conditions: 10 µM unless noted
K-562 leukemia = conditions: 10 µM unless noted
MALME-3M melanoma = conditions: 10 µM unless noted
MDA-MB-231 breast = conditions: 10 µM unless noted
RXF 393 renal = conditions: 10 µM unless noted
SF-268 CNS = conditions: 10 µM unless noted
SF-295 CNS = conditions: 10 µM unless noted
SF-539 CNS = conditions: 10 µM unless noted
UACC-257 melanoma = conditions: 10 µM
M14 melanoma = conditions: 10 µM unless noted

| Compound | growth (NCI-H23 lung) | growth (NCI-H226 lung) | growth (NCI-H322M lung) | growth (HOP-62 NSCLC) | growth (NCI-H460 lung) | growth (HOP-92 NSCLC) | growth (NCI-H522 lung) | growth (A549/ATCC NSCLC) | growth (786-0 renal) | growth (COLO 205 colon) | growth (DU-145 prostate) | growth (K-562 leukemia) | growth (MALME-3M melanoma) | growth (MDA-MB-231 breast) | growth (RXF 393 renal) | growth (SF-268 CNS) | growth (SF-295 CNS) | growth (SF-539 CNS) | growth (UACC-257 melanoma) | growth (M14 melanoma) |
| --- | --- | --- | --- | --- | --- | --- | --- | --- | --- | --- | --- | --- | --- | --- | --- | --- | --- | --- | --- | --- |
| COc1cccc(/C=C2\SC(N3CCN(c4ccccn4)CC3)=NC2=O)c1 | 95.5% | 108% | 88.8% | 93.6% | 107% | 92.7% | 71.6% | 94.5% | 108% | 119% | 101% | 82.2% | 96.8% | 99.2% | 113% | 102% | 98.6% | 110% | 101% | 103% |
| Cc1nc(Nc2cccnc2)sc1C(=O)/C=C/c1ccc(Cl)cc1 | 92.8% | 62.5% | 32.1% | 15.6% | 70.6% | 92% | 44.7% | 26.5% | 12.3% | 43.8% | 17.6% | 7.88% (active) | 89.7% | 73.9% | 16.2% | 46.7% | 42.8% | -14.5% (active) | 73.7% |  |
| COC1=CC(c2ccc[nH]2)=N/C1=C\c1[nH]c(C)c(C(=O)CCCCC(=O)Oc2ccc3c(c2)CCC2C3CC[C@]3(C)[C@@H](O)CC[C@@H]23)c1C (stereo not given in full) | 73.3% | 61.5% | 62.9% | 68.4% | 29.6% | 30.4% | 12.9% | 52.6% | 66.1% | 94.6% | 30.6% | 13.6% | 80.1% | 10.9% | 62.4% | 44.6% | 80.8% | 65.9% | 103% | 60% |
| COC1=CC(c2ccc[nH]2)=N/C1=C\c1[nH]c(C)c(C(=O)CCCCC(=O)Nc2ccccc2)c1C | 34.4% | 44.1% | 87.3% | 80.7% | -38.8% (active) | -71.4% (active) | -45.3% (active) | -21.4% (active) | 93.5% | 67.1% | 6.29% (active) | 62.4% | 87.7% | -10.1% (active) | -63.9% (active) | 44.1% | -2.61% (active) | 78.6% | 74.4% | 13.1% |
| O=C(Nc1ccc(F)cc1)c1cc([N+](=O)[O-])ccc1O | 50.1% | 88.3% | 64.3% | 65.2% | 64.2% | 15.7% | 15.3% | 68.1% | 80.2% | 81.5% | 78.3% | 45.3% | 37.4% | 65.9% | 68.2% | 72.9% | 78.6% | 47.3% |  |  |
| O=C1c2ccccc2C(=O)c2c(N=Nc3sc(=O)[nH]c3S)cccc21 | 96.3% | 110% | 99% | 99.3% | 95.9% | 92.9% | 83.1% | 98.1% | 107% | 98.9% | 103% | 78.5% | 93.3% | 97.1% | 115% | 97.3% | 97.2% | 107% | 88.5% | 96.2% |
| COc1ccc([N+](=O)[O-])c(/C=C/C(=O)c2ccccn2)c1 | 91.3% | 84.2% | 83.4% | 78.5% | 89.4% | 66.9% | 90.1% | 87.8% | 93.4% | 89.1% | 28.5% | 21% | 91% | 86.2% | 74.1% | 89.1% | 133% | 95.2% | 96.9% |  |
| COc1ccc(-c2nc3sccn3c2-c2ccnc(NCCCNS(=O)(=O)c3ccc4ccccc4c3)n2)cc1 | 64.3% | 62% | 93.1% | 134% | 75.9% | 104% | 62.4% | 76.1% | 67.6% | 57.6% | 62.1% | 34.6% | 80.8% | 53.7% | 76.9% | 63.5% | 61% | 71.7% | 82.8% |  |
